# In PubChem BioAssay:
# Potency and affinity values are given separately. Active and inactive are the calls of the source. A call without a number means that no potency is given here. Cut-off not given; nearly all actives show IC50 up to about 0.91 µM.
# Target: Calcium-dependent protein kinase 4 (Plasmodium falciparum (isolate 3D7)) (UniProt Q8IBS5)
# Assay: PfCDPK4 kinase inhibitors, biochemical, TCAMS library (AID 1159588)
# Conditions: recombinant PfCDPK4, Kinase-Glo ATP depletion luminescence
# Chain of Calcium-dependent protein kinase 4 (Plasmodium falciparum (isolate 3D7)) (Q8IBS5 whole entry, looked up): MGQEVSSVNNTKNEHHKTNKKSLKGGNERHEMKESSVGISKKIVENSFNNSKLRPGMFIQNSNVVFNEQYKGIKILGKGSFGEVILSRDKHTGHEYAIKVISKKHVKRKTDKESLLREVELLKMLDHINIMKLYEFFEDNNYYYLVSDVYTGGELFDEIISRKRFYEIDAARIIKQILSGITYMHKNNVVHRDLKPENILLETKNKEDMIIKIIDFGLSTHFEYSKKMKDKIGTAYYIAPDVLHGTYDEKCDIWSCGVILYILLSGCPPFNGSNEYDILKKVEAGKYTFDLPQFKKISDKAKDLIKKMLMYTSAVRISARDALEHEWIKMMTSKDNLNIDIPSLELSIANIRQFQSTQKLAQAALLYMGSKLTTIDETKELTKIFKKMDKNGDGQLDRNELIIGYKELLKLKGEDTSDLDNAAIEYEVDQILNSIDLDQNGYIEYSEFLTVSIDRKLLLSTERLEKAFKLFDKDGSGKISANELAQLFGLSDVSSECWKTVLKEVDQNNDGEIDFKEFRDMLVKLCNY
row,SMILES,outcome
1,CC(C)(C)c1ccc(Cc2cccc3nc(N)nc(N)c23)cc1,inactive
2,CCn1c(O)c(N=NC(=S)N2CCCC2)c2ccccc21,inactive
3,CCOC(=O)c1nc2ccc(SC3CCCCC3)cn2c1Br,inactive
4,CCCCOc1c(CCNCCCCNCCc2cc(OC)c3ccccc3c2OCCCC)cc(OC)c2ccccc12,inactive
5,CCOc1cc(Cc2cnc(N)nc2N)ccc1OC,inactive
6,Cc1nc(N)nc(N)c1-c1ccc(Br)c(Br)c1,inactive
7,CCCOc1cc2c(cc1OCCC)C(C=Cc1ccc(Cl)cc1Cl)=NC(C)C2 (centres undefined),inactive
8,COc1ccc(OC)c(CC2c3ccc(Br)c(O)c3CCN2C)c1 (centres undefined),inactive
9,COc1cc(Cc2cnc3nc(N)nc(N)c3c2C)cc(OC)c1OC,inactive
10,Cc1nc(NCc2ccccc2)cc(Nc2cc(NCc3ccccc3)nc(C)n2)n1,inactive
11,CCc1nc(N)nc(N)c1-c1ccc2c(c1)CCCC2,inactive
12,Cc1[nH]c(C)c(-c2ccc(Oc3ccc(Cl)cc3)cc2)c(=O)c1Cl,inactive
13,Cc1c(C(C)(C)C)ccc2nc(N)nc(N)c12,inactive
14,COc1cc(Cc2cnc(N)nc2N)cc(OCCCCNS(=O)(=O)C(F)(F)F)c1OC,inactive
15,Nc1nc(N)c2cc(Cc3ccc([N+](=O)[O-])cc3)cnc2n1,inactive
16,CCC(C)c1cnc2nc(N)nc(N)c2c1C (centres undefined),inactive
17,NC(N)=NC(=O)Nc1ccc(Cl)c([N+](=O)[O-])c1,inactive
18,CCCc1cc(OC)c(CC2c3cc(O)c(Cl)cc3C(c3ccccc3)CN2C)cc1OC (centres undefined),inactive
19,CC1CN=C(c2ccc(NC(=O)Nc3ccc(C4=NCC(C)N4)cc3)cc2)N1 (centres undefined),inactive
20,Oc1c(CNC2CCCCC2)cc(Cl)c2ccccc12,inactive

row,SMILES,outcome
1,Cc1[nH]c(C)c(-c2ccc(Oc3ccc(Cl)c(Cl)c3)cc2)c(=O)c1Br,inactive
2,CC(C)(C)c1ccc(-c2nc3c(ccc4nc(N)nc(N)c43)[nH]2)cc1,inactive
3,Nc1nc(N)c2c(n1)CCc1cc(Br)ccc1-2,inactive
4,CCN(C)C(=O)n1ncc2c3c(N)nc(N)nc3ccc21,inactive
5,Cc1nc2nc(N)nc(N)c2c(C)c1Cc1ccc(N)cc1,inactive
6,Nc1nc(N)c2c(ccc3c2cnn3Cc2cccnc2)n1,inactive
7,Cc1[nH]c(C)c(-c2ccc(Oc3cc(Cl)cc(Cl)c3)cc2)c(=O)c1Br,inactive
8,COc1ccc(OC)c(Cc2c(C)nc3nc(N)nc(N)c3c2C)c1,inactive
9,CCCCc1cc(Cc2cnc(N)nc2N)cc(OC)c1OC,inactive
10,CC(C)c1ccc2c(c1)C(=O)c1ccc(C(=O)O)cc1S2(=O)=O,inactive
11,CCCCNCCOc1ccc(-c2nc(-c3ccccc3)c(-c3ccccc3)[nH]2)cc1,inactive
12,Nc1nc(Cc2ccc(Cl)cc2)nc(Cc2ccc(Cl)cc2)n1,inactive
13,Cc1cc(=O)c(-c2ccc(Oc3ccc(OC(F)(F)F)cc3)cc2)c(C)[nH]1,inactive
14,CC(C)CNc1nc(N)nc2ccc3c(ccn3CC(C)C)c12,inactive
15,CC(=O)Oc1c(Br)c(C)nc(C)c1-c1ccc(Oc2ccc(OC(F)(F)F)cc2)cc1,inactive
16,FC(F)(F)c1ccc2c(NCCCNc3ccnc4cc(C(F)(F)F)ccc34)ccnc2c1,inactive
17,CCNCCCC(C)Nc1ccnc2cc(Cl)ccc12 (centres undefined),inactive
18,CCCN(c1ccc(O)c(CN2CCCCC2)c1)c1ccc([N+](=O)[O-])cn1,inactive
19,CCOC(=O)c1c(-c2ccccc2)c(C(=O)OCC)n2ccccc12,inactive
